Source: PubChem BioAssay (Tox21)
Several values for one entry are separate records, joined by “and”; a condition that tells them apart may be missing. Equal entries are not always repeated. Records with an inconclusive call do not appear. The source holds several records for some structures; these can differ, active in one and inactive in another. Activity calls are given as the source filed them. Unless noted, the call rests on the fitted dose curve; in most records, active means well fitted curve in the direction sought with a large enough effect in the repeat runs; inconclusive means weak or mixed curves; inactive means no such curve, though single readings can be large; an effect the other way counts as inactive or inconclusive.

Assay: qHTS assay to identify small molecule antagonists of the estrogen related receptor (ERR) signaling pathway from Tox21 library (AID 1224848); further: nearly all actives have a fitted effect of over 50% in size; further: potency means the concentration at half of the fitted maximal effect
Details: ERR reporter cell line, luciferase antagonist mode, 18 h; series mostly up to 92.4 µM; activity, negative = inhibition: at the top concentration
Summary of the method: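 ERR cell line, 2,000 cells/well. 6 h settle, then compound (DMSO) added; 18 h at 37 C; ONE-Glo luminescence after 30 min RT.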
On the % scale 0 is the no-effect control and ±100 the full control effect.

| SMILES | activity, negative = inhibition | Potency |
| --- | --- | --- |
| CCCCOC(=O)CCC(=O)OCCCC | 0.0476% (inactive) | – |
| CCCSP(=S)(OCC)Oc1ccc(SC)cc1 (stereo not drawn) | 1.61% (inactive) | – |
| C[C@@H]1C[C@@H]([C@H](O)CC2CC(=O)NC(=O)C2)C(=O)[C@@H](C)C1 | – | 682 nM (active) and 545 nM (active) and 750 nM (active) |
| O=C=NC1CCCCC1 | 34% (inactive) | – |
| C1CS1 | -0.53% (inactive) | – |
| O=C(N[C@H]1CN2CCC1CC2)c1ccc2c(c1)OCCO2 | 0.875% (inactive) | – |
| CCOP(=S)(S)OCC | -7.72% (inactive) | – |
| CCOC(=O)c1cncn1C(C)c1ccccc1 (stereo not drawn) | -1.09% [at 42.5 µM] (inactive) | – |
| N#CC(C#N)=C(C#N)C#N | -2.54% (inactive) | – |
| COc1cc(C[C@@H](C)N)c(OC)cc1Br | -24.1% (inactive) | – |
| CC1(C)CC(=O)CC(C)(C)N1[O] | -0.536% (inactive) | – |
| O=[N+]([O-])O[C@H]1CO[C@H]2[C@@H]1OC[C@H]2O[N+](=O)[O-] | 6.96% [at 42.5 µM] (inactive) | – |
| CCC(C)(C)c1ccc(O)c(C(C)(C)CC)c1 | – | 60.4 µM (active) and inactive |
| CN1CC[C@]23c4c5ccc(O)c4O[C@H]2[C@@H](O)C=C[C@H]3[C@H]1C5 | 1.67% (inactive) | – |
| ClCc1ccccc1Cl | 12.6% (inactive) | – |
| C=C(Cl)Cl | -0.935% (inactive) | – |

Assay: qHTS assay to identify small molecule agonists of the estrogen related receptor (ERR) signaling pathway from Tox21 library (AID 1224849; calls by dose curve; further: nearly all actives have a fitted effect of over 15% in size)
Details: ERR reporter cell line, ONE-Glo luciferase, 18 h; at 42.5 µM (top of the series)
Summary of the method: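 Luminescence readout (ONE-Glo, 30 min RT) after 18 h compound exposure at 37 C of NTP-supplied ERR reporter cells; cells were plated 6 h before compound addition by pin tool.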

| SMILES | activity change, positive = activation |
| --- | --- |
| C[C@@H]1C[C@@H]([C@H](O)CC2CC(=O)NC(=O)C2)C(=O)[C@@H](C)C1 | -64.4% (inactive) |
| CCOC(=O)c1cncn1C(C)c1ccccc1 (stereo not drawn) | -0.608% (inactive) |
| O=[N+]([O-])O[C@H]1CO[C@H]2[C@@H]1OC[C@H]2O[N+](=O)[O-] | 4.43% (inactive) |

Same assay, conditions: ERR reporter cell line, ONE-Glo luciferase, 18 h; at 92.4 µM (top of the series)

| SMILES | activity change, positive = activation |
| --- | --- |
| CCCCOC(=O)CCC(=O)OCCCC | 0.0296% (inactive) |
| CCCSP(=S)(OCC)Oc1ccc(SC)cc1 (stereo not drawn) | 2.16% (inactive) |
| C[C@@H]1C[C@@H]([C@H](O)CC2CC(=O)NC(=O)C2)C(=O)[C@@H](C)C1 | -74.2% (inactive) and -68.3% (inactive) |
| C1CS1 | -0.221% (inactive) |
| O=C(N[C@H]1CN2CCC1CC2)c1ccc2c(c1)OCCO2 | 0.537% (inactive) |
| CCOP(=S)(S)OCC | -3.44% (inactive) |
| N#CC(C#N)=C(C#N)C#N | -1.38% (inactive) |
| COc1cc(C[C@@H](C)N)c(OC)cc1Br | -15.6% (inactive) |
| CC1(C)CC(=O)CC(C)(C)N1[O] | -0.242% (inactive) |
| CC(C)(C)N(NC(=O)c1ccc(Cl)cc1)C(=O)c1ccccc1 | -30.6% (inactive) |
| CCC(C)(C)c1ccc(O)c(C(C)(C)CC)c1 | -59% (inactive) and -10.3% (inactive) |
| CN1CC[C@]23c4c5ccc(O)c4O[C@H]2[C@@H](O)C=C[C@H]3[C@H]1C5 | 1.06% (inactive) |
| ClCc1ccccc1Cl | 8.41% (inactive) |
| C=C(Cl)Cl | -0.979% (inactive) |

Assay: qHTS RealTime-Glo MT Cell Viability Assay in HepG2 cells - 24 hour (AID 1224867); further: nearly all actives have a fitted effect of over 50% in size
Details: RealTime-Glo luminescence; series mostly up to 76.8 µM; activity change, negative = cytotoxicity: at the top concentration
Summary of the method: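 HepG2 suspension premixed with RealTime-Glo reagents is plated at 600 cells per well and left 5 h at 37 C/5% CO2. Compounds in DMSO then go in, and bioluminescence reflecting viable cell number is recorded over 40 h.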

| SMILES | activity change, negative = cytotoxicity |
| --- | --- |
| Cc1nc(N(C)C)nc(OC(=O)N(C)C)c1C | 3.9% (inactive) |
| FC(Cl)(Cl)C(F)(Cl)Cl | -0.42% (inactive) |
| CC(Cc1ccccc1)NCc1ccccc1Cl (stereo not drawn) | -1.86% [at 35.3 µM] (inactive) |
| CCCCOC(=O)CCC(=O)OCCCC | 2.47% (inactive) |
| CCCSP(=S)(OCC)Oc1ccc(SC)cc1 (stereo not drawn) | -15.2% (inactive) |
| O=C=NC1CCCCC1 | -1.31% (inactive) |
| C1CS1 | 1.42% (inactive) |
| O=C(N[C@H]1CN2CCC1CC2)c1ccc2c(c1)OCCO2 | 1.1% (inactive) |
| CON(C)C(=O)Nc1ccc(Cl)cc1 | 0.335% (inactive) |
| CCOP(=S)(S)OCC | -0.153% (inactive) |
| CCCC[N+]1(C)[C@@H]2CC(OC(=O)[C@H](CO)c3ccccc3)C[C@H]1[C@@H]1O[C@@H]12 (stereo partly drawn) | 1.61% [at 35.3 µM] (inactive) |
| COc1cc(CC#N)cc(OC)c1OC | 2.73% [at 35.3 µM] (inactive) |
| C[C@H]1O[C@H](OC2[C@@H](O)[C@@H](O)C(O)[C@H](O)[C@H]2O)[C@@H](N)C[C@@H]1N=C(N)C(=O)O (stereo partly drawn) | 2.39% (inactive) |
| CCOC(=O)c1cncn1C(C)c1ccccc1 (stereo not drawn) | 2.44% [at 35.3 µM] (inactive) |
| CCCCCCCCCCCCCCCl | -0.595% (inactive) |
| CC(C)(C)c1ccc(CCOc2ncnc3ccccc23)cc1 | 0.0914% (inactive) |
| CCCCCCCCP(=O)(O)O | 1.26% (inactive) |
| COc1cc(C[C@@H](C)N)c(OC)cc1Br | -9.45% (inactive) |
| CC(C)(C)N(NC(=O)c1ccc(Cl)cc1)C(=O)c1ccccc1 | -10.7% (inactive) |
| O=[N+]([O-])O[C@H]1CO[C@H]2[C@@H]1OC[C@H]2O[N+](=O)[O-] | 0.0976% [at 35.3 µM] (inactive) |
| COC(=O)Cc1ccccc1 | 1.38% (inactive) |
| CC(O)CN1CCN(CC(=O)[O-])CCN(CC(=O)[O-])CCN(CC(=O)[O-])CC1.[Gd+3] (stereo not drawn) | -0.0099% [at 35.3 µM] (inactive) |
| O=C(N/N=C/c1ccc([N+](=O)[O-])o1)c1cc([N+](=O)[O-])cc([N+](=O)[O-])c1O | 1.43% [at 35.3 µM] (inactive) |
| O=C(Cc1ccccc1)c1ccccc1 | -2.14% (inactive) |
| O=C(O)C(F)(F)C(F)(F)C(F)(F)C(F)(F)C(F)(F)F | 0.848% (inactive) |
| CN1CC[C@]23c4c5ccc(O)c4O[C@H]2[C@@H](O)C=C[C@H]3[C@H]1C5 | -0.657% (inactive) |
| ClCc1ccccc1Cl | -0.405% (inactive) |
| CN(C1CCCCC1)C1CCCCC1 | 0.689% (inactive) |
| N#CC(C#N)=Cc1ccc(O)c(O)c1 | 0.032% [at 35.3 µM] (inactive) |

Assay: qHTS RealTime-Glo MT Cell Viability Assay in HEK293 cells - 32 hour (AID 1224868); further: nearly all actives have a fitted effect of over 50% in size; further: potency means the concentration at half of the fitted maximal effect; on activity change, negative = cytotoxic: top concentration of the series differs between compounds
Details: RealTime-Glo luminescence; series mostly up to 76.8 µM; activity change, negative = cytotoxic: at the top concentration
Summary of the method: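 Reads taken at 0, 8, 16, 24, 32 and 40 h from the same wells. HEK293 cells (600/well) carried RealTime-Glo reagents from seeding, with compound added after a 5 h settle at 37 C.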

| SMILES | activity change, negative = cytotoxic | Potency |
| --- | --- | --- |
| Cc1nc(N(C)C)nc(OC(=O)N(C)C)c1C | 0.439% (inactive) | – |
| FC(Cl)(Cl)C(F)(Cl)Cl | -6.26% (inactive) | – |
| CC(Oc1cccc(Cl)c1)C(=O)O (stereo not drawn) | 12.8% (inactive) | – |
| CC(Cc1ccccc1)NCc1ccccc1Cl (stereo not drawn) | -14.8% [at 35.3 µM] (inactive) | – |
| CCCCOC(=O)CCC(=O)OCCCC | 0.0062% (inactive) | – |
| CCSCc1ccccc1OC(=O)NC | -0.252% (inactive) | – |
| CCCSP(=S)(OCC)Oc1ccc(SC)cc1 (stereo not drawn) | 0.485% (inactive) | – |
| C[C@@H]1C[C@@H]([C@H](O)CC2CC(=O)NC(=O)C2)C(=O)[C@@H](C)C1 | – | 387 nM (active) and 219 nM (active) and 169 nM (active) |
| O=C=NC1CCCCC1 | 10.3% (inactive) | – |
| C1CS1 | 5.57% (inactive) | – |
| O=C(N[C@H]1CN2CCC1CC2)c1ccc2c(c1)OCCO2 | 0.925% (inactive) | – |
| CON(C)C(=O)Nc1ccc(Cl)cc1 | -10.4% (inactive) | – |
| CCOP(=S)(S)OCC | 0.308% (inactive) | – |
| CCCC[N+]1(C)[C@@H]2CC(OC(=O)[C@H](CO)c3ccccc3)C[C@H]1[C@@H]1O[C@@H]12 (stereo partly drawn) | 0.811% [at 35.3 µM] (inactive) | – |
| COc1cc(CC#N)cc(OC)c1OC | 0.96% [at 35.3 µM] (inactive) | – |
| C[C@H]1O[C@H](OC2[C@@H](O)[C@@H](O)C(O)[C@H](O)[C@H]2O)[C@@H](N)C[C@@H]1N=C(N)C(=O)O (stereo partly drawn) | 3.74% (inactive) | – |
| CCOC(=O)c1cncn1C(C)c1ccccc1 (stereo not drawn) | -1.05% [at 35.3 µM] (inactive) | – |
| CCCCCCCCCCCCCCCl | 3.68% (inactive) | – |

| SMILES | activity change, negative = cytotoxic | Potency |
| --- | --- | --- |
| CC(C)(C)c1ccc(CCOc2ncnc3ccccc23)cc1 | 2.42% (inactive) | – |
| N#CC(C#N)=C(C#N)C#N | 19% (inactive) | – |
| CCCCCCCCP(=O)(O)O | -8.05% (inactive) | – |
| COc1cc(C[C@@H](C)N)c(OC)cc1Br | -27.6% (inactive) | – |
| CC1(C)CC(=O)CC(C)(C)N1[O] | 4.03% (inactive) | – |
| O=[N+]([O-])O[C@H]1CO[C@H]2[C@@H]1OC[C@H]2O[N+](=O)[O-] | 1.11% [at 35.3 µM] (inactive) | – |
| COC(=O)Cc1ccccc1 | 7.83% (inactive) | – |
| CC(O)CN1CCN(CC(=O)[O-])CCN(CC(=O)[O-])CCN(CC(=O)[O-])CC1.[Gd+3] (stereo not drawn) | 2.6% [at 35.3 µM] (inactive) | – |
| O=C(N/N=C/c1ccc([N+](=O)[O-])o1)c1cc([N+](=O)[O-])cc([N+](=O)[O-])c1O | 14% [at 35.3 µM] (inactive) | – |
| CCC(C)(C)c1ccc(O)c(C(C)(C)CC)c1 | – | 48.5 µM (active) and inactive |
| O=C(Cc1ccccc1)c1ccccc1 | 4.84% (inactive) | – |
| O=C(O)C(F)(F)C(F)(F)C(F)(F)C(F)(F)C(F)(F)F | 0.925% (inactive) | – |
| CN1CC[C@]23c4c5ccc(O)c4O[C@H]2[C@@H](O)C=C[C@H]3[C@H]1C5 | -0.582% (inactive) | – |
| ClCc1ccccc1Cl | 0.177% (inactive) | – |
| CN(C1CCCCC1)C1CCCCC1 | -0.298% (inactive) | – |
| C=C(Cl)Cl | 10% (inactive) | – |
| N#CC(C#N)=Cc1ccc(O)c(O)c1 | -6.73% [at 35.3 µM] (inactive) | – |
| CCOc1cccc(C2(N3CCN(c4ccccc4)CC3)CCC(C)CC2)c1 (stereo not drawn) | -9.48% (inactive) | – |
